This is part of a sample that, as a whole, favours compounds with a hit. Of some 83,000 tested, about 20% had one in any assay.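 Single-dose data. Exposure time 48 hours. Values below 10 considered active.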 Activity calls are given as the source filed them.

The test system of this test is NCI/ADR-RES ovarian. As to the kind of experiment: NCI-60 one-dose screen, 48 h (100 = growth as untreated, 0 = no growth, -100 = all killed). To be noted: 10 µM. As for the experimental part: Growth inhibition of the NCI/ADR-RES human […] tumor cell line is measured as a screen for anti-cancer activity. Cells are grown in 96 well plates and exposed to the test compound for 48 hours. Compounds are tested at a single concentration, which is 10^-5 M for most compounds. The reported endpoint is percent growth (GI% or GIPRCNT), where numbers from 0 - 100% represent growth inhibition, and numbers from -100% - 0 represent cell death. For example, a value of 40 represents 60% growth inhibition. A value of 0 means no net growth occurred over the course of the experiment. A value of -40 indicates 40% of cells at the beginning of the experiment died by the end of the experiment. A value of -100 means all cells are dead at the end of the experiment.
NCI-60 Human Tumor Cell Lines Screen was performed using the standard one-dose NCI protocol, which is described in more detail at https://dtp.cancer.gov/discovery_development/nci-60/default.htm.
Compounds with GIPRCNT values below 10 were considered active. Activity score was based on GIPRCNT using the following formula: […]
Score is 0 for GIPRCNT values of 100 or above, 50 for GIPRCNT values of 0, and 100 for GIPRCNT values of -100.
As to `CCc1nc(N)nc(N)c1-c1ccc(Cl)cc1`, the growth is 56.4% (inactive).

On to `COc1cccc(/C=N/NC(=S)NC2CC3CCC2C3)c1O` (stereo not given), for which the growth was 15.4% (inactive).

For `CC(=O)NCc1cc(C)c(C)cc1C`, the growth is 105% (inactive).

For `O=[N+]([O-])c1ccc(-c2noc(-c3cccs3)n2)cc1`, the growth is 82.4% (inactive).

In the case of `COC(=O)c1[nH]c(=O)c(C#N)c(C(=O)OC)c1C(=O)c1ccccc1`, the growth was 97.5% (inactive).

Regarding `CC1CCC2C(C)(C)C3CC12CC1OC13C` (stereo not given), the growth was 107% (inactive).

As for `CCCCC(=O)c1ccc(OC)cc1`, the growth is 105% (inactive).

`COc1cc2cc(OC(C)=O)c3cc4c(cc3c2c(OC)c1OC)OCO4`: the growth was 95.7% (inactive).

`O=C(OCC(O)C1OC(c2ccccc2)OC(COC(=O)c2ccccc2)C1O)c1ccccc1` (stereo not given): the growth is 107% (inactive).

Turning to `O=C(/C=C/C(=O)c1ccccc1)c1ccccc1`, the growth was 114% (inactive).

In the case of `CCOc1ccc(/C=C/C(=O)c2ccccc2)cc1`, the growth was 105% (inactive).

Consider `N#CCc1ccc([N+](=O)[O-])cc1`, for which the growth is 106% (inactive).

In the case of `CC(C)(C)n1nc(C2CC2)c(Br)c1NC(=O)c1ccccc1F`, the growth was 103% (inactive).

For the compound `O=C(Nc1cccc(NC(=O)Nc2cc(C(F)(F)F)ccc2Cl)c1)Nc1cc(C(F)(F)F)ccc1Cl`, the growth was 26.2% (inactive).

In the case of `CC(C)NC(=O)OCc1c(COC(=O)NC(C)C)c(-c2ccc(Cl)c(Cl)c2)n2c1SCC2`, the growth was 38.2% (inactive).

Turning to `CC1=CC(=O)c2ccccc2C1=O`, the growth is 107% (inactive).

In the case of `Cc1c(O)cnc2nn(-c3ccccc3)c(=N)n12`, the growth was 108% (inactive).

Consider `CCCNc1ccc(C2=NCCCN2)cc1`, for which the growth was 95.2% (inactive).

Consider `O=C(O)CCCCNC(=O)c1ccccc1`, for which the growth was 94.8% (inactive).

For `O=C(Nc1ccccc1)OCCc1ccccc1`, the growth is 110% (inactive).

For the compound `COc1ccccc1N1CCN(C(=S)Nc2ccccc2)CC1`, the growth was 95.8% (inactive).

In the case of `O=c1cc(-c2ccccc2)[nH]c2c1CCCC2`, the growth was -40.8% (active).

`CN(C)CCN(Cc1ccccc1)c1ccccc1`: the growth was 103% (inactive).

Take `COC(=O)c1ccc(C(C)C)cc1`: the growth is 103% (inactive).

Consider `CN(C)/N=C/c1ccccc1O`, for which the growth is 115% (inactive).

For `O=[N+]([O-])c1cccc2nsnc12`, the growth is 110% (inactive).

`OCc1ccc(-c2ccc(-c3ccc(CO)s3)o2)s1`: the growth was 65.1% (inactive).

For the compound `COCCOC(=O)c1ccc(C(C)C)cc1`, the growth is 96% (inactive).

For `CCCOC(=O)C(O)c1ccccc1` (stereo not given), the growth is 109% (inactive).

For the compound `C#CC(C)(O)c1ccc(Cl)cc1` (stereo not given), the growth was 92.4% (inactive).

Consider `C=CC(=O)OCCCCCCCC`, for which the growth is 105% (inactive).

For the compound `CCOC(=O)C1OC1c1ccccc1` (stereo not given), the growth was 106% (inactive).

In the case of `Cc1cc(OCCO)cc(C)c1Cl`, the growth was 108% (inactive).

As to `O=S(=O)(O)c1ccc(O)c2ccccc12`, the growth was 98% (inactive).

As to `CCC/C=C(/C(C)=O)C(=O)OCC`, the growth was 107% (inactive).

As for `CCN(CC)CCNc1ccc(CO)c2sc3ccccc3c(=O)c12`, the growth was 40.7% (inactive).

For `CCCCC/C=N/Nc1nc(C)cc(=O)[nH]1`, the growth was 99.9% (inactive).

Consider `CNc1nc(NC)c2cn[nH]c2n1`, for which the growth is 108% (inactive).

In the case of `Cc1ncc(C#N)c(N)n1`, the growth was 100% (inactive).

In the case of `C#Cc1cccc(NC(=O)c2ccc(Cl)cc2Cl)c1`, the growth is 104% (inactive).

These data come from PubChem BioAssay (NCI).
